AmpC detergent – qHTS Inhibitors of AmpC Beta-Lactamase (assay with detergent); P00811; AmpC hydrolysis of nitrocefin, absorbance 480 nm, 0.01% Triton; 0.041% of 370,000 active; Potency, µM (titrated, usually from 114 µM), most hits filed as inhibitors; note: nearly all actives have a fitted effect of over 25% in size
Target sequence (P00811 whole entry, looked up): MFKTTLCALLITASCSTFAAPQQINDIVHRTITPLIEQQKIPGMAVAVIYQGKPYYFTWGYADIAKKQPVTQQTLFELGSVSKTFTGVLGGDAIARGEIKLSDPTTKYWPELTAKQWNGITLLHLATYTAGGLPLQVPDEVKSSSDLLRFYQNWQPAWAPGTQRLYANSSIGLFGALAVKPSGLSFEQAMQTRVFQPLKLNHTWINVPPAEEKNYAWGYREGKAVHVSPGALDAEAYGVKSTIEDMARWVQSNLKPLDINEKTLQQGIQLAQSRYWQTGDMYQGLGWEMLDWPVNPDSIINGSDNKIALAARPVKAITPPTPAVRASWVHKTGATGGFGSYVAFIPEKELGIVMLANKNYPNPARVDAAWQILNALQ
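AmpC (5.3 nM in the dispensed reagent) in 20 mM phosphate pH 7.0 with 0.01% (detergent screen) or 0.0001% Triton X-100 was preincubated with compounds for 15 min at room temperature. Nitrocefin was then added from an 800 uM solution, and hydrolysis was followed at 480 nm.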
AmpC no deterg – qHTS Inhibitors of AmpC Beta-Lactamase (assay without detergent) | 0.52% of 330,000 active | AID 485341, 2010 | P00811 | Potency, µM (highest dose often 57.1 µM), most hits filed as inhibitors | AmpC nitrocefin hydrolysis, absorbance 480 nm, 0.0001% Triton; note: nearly all actives have a fitted effect of over 20% in size
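AmpC (5.3 nM in the dispensed reagent) in 20 mM phosphate pH 7.0 with 0.01% (detergent screen) or 0.0001% Triton X-100 was preincubated with compounds for 15 min at room temperature. Nitrocefin was then added from an 800 uM solution, and hydrolysis was followed at 480 nm.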
Sm TGR block – qHTS Assay for the Inhibitors of Schistosoma Mansoni Peroxiredoxins; purified TGR, DTNB reduction, TNB absorbance 405 nm; 3% of 360,000 active; Schistosoma mansoni thioredoxin glutathione reductase (TGR), Q962Y6; AID 485364, 2010; Potency, µM (series often up to 114 µM), hits mostly inhibitors; note: nearly all actives have a fitted effect of over 60% in size
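TGR 20 nM + NADPH 100 uM (dispensed conc.), cpd preinc 15 min RT; start with NADPH (500 uM addition) then DTNB (15 mM addition). Kinetic TNB absorbance, 405 nm filter. Four-parameter Hill fit across titration.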
Of the large screens only hits and unclear results are named; the others gave an inactive call. Rows were chosen to be rich in hits. Some 3.3% of all compounds tested hit in one or more screens of this group. Calls come from the whole dose curve; as a rule, active = well fitted curve in the direction sought with a large enough effect; inconclusive = small, poorly fitted or top-dose-only effect, or another doubt; inactive = no such curve, though single readings can be large; an effect the other way counts as inactive or inconclusive.

CCOC(=O)C1CCN(C(=O)Cn2nc(CC)n3c(cc4occc43)c2=O)CC1	none (no result: AmpC no deterg)
Cc1ccc(CCNC(=O)c2cn(C)c3ccc(S(=O)(=O)N4CCCCC4)cc3c2=O)cc1	Sm TGR block 22µM (no result: AmpC no deterg)
COc1ccc(C(NC(=O)/C=C/c2ccco2)c2ccc(OC)cc2)cc1	Sm TGR block 10µM
O=C(Nc1nnc(-c2ccco2)s1)C1CCN(S(=O)(=O)c2ccc(Cl)cc2)CC1	none
CN1C(=O)/C(=C/c2ccccc2OCc2ccccc2)NC1=S	none
CCOc1ccc(NS(=O)(=O)c2ccc3c(c2)NC(=O)CCS3)cc1	none (no result: AmpC no deterg)
CCCCOc1ccc(C(O)(CC)CCN2CCOCC2)cc1 (configuration not stated)	Sm TGR block 20µM
Cc1cc(C)nc(S/C=C/C(=O)c2ccccc2F)n1	Sm TGR block 0.56µM
Cc1cc2c(c(=O)n1Cc1ccccn1)C(C(C)C)C(C#N)=C(N)O2 (configuration not stated)	none
CCn1cc(C(=O)NCCc2ccc(C)cc2)c(=O)c2cc(S(=O)(=O)N3CCCCC3)ccc21	none (no result: AmpC no deterg)
CCCCn1c(SCC(=O)NC(C)CC)nc2ccc(N3CCOCC3)cc2c1=O (configuration not stated)	Sm TGR block inconclusive
CCOC(=O)C(=Cc1ccc(-n2cncn2)cc1)C(=O)OCC	Sm TGR block 16µM
CCOc1ccccc1C1C(C#N)=C(N)Oc2cc(C)n(Cc3ccccn3)c(=O)c21 (configuration not stated)	AmpC detergent inconclusive, Sm TGR block 35µM
COc1ccccc1NC(=O)C1=C(C)Nc2nc(-c3ccco3)nn2C1c1cccc(C)c1 (configuration not stated)	none (no result: AmpC no deterg)
O=C(NCCc1ccc(O)c(O)c1)C1COc2ccccc2O1 (configuration not stated)	Sm TGR block 4.5µM
CCOC(=O)N1CCC(Nc2cc(C)nc3c(-c4ccccc4OC)c(C)nn23)CC1	AmpC no deterg 28.2µM
CCOc1ccc(C(=O)OC(C)C(=O)N2CCN(Cc3ccccc3)CC2)cc1 (configuration not stated)	none (no result: AmpC detergent, Sm TGR block)
O=c1cc(CSc2ncn[nH]2)[nH]c2c(Cl)cccc12	none (no result: AmpC no deterg)
Cc1ccc(S(=O)(=O)c2c(C)nn(-c3ccccc3)c2OC(=O)c2ccc(Br)o2)cc1	none
CC1(C)Cc2c(C#N)c(NCCc3ccccc3)nc(-c3ccco3)c2CO1	Sm TGR block inconclusive
CCOC(=O)c1c(NC(C)=O)sc2c(O)c(Br)cc(Br)c12	Sm TGR block 40µM
C/C=C\C(=O)Nc1cccc(C2=NOC3(C2)C[C@H](C(N)=O)N(C(=O)/C=C/CC)C3)c1 (some centres not stated)	none
COC(=O)c1ccc(=O)c2nc3/c(=C/O)c(O)cc(=O)c3[nH]c12	AmpC detergent inconclusive, Sm TGR block 50µM
CC1=C(C(=O)O)N2C(=O)C(NC(=O)c3ccc(F)cc3)C2SC1 (configuration not stated)	Sm TGR block inconclusive
CCc1ccc(NC(=O)CN2C(=O)C(c3ccc(F)cc3)=NC2(C)C)cc1	none (no result: AmpC no deterg)
Cc1oc(C)c2c(=O)cc(-c3ccc4c(c3)OCO4)cc(OC(=O)c3ccccc3Cl)c12	Sm TGR block 40µM (no result: AmpC no deterg)
Cc1ccc(NC(=O)C2CCCN2S(=O)(=O)c2cccc3cccnc23)cc1 (configuration not stated)	none (no result: AmpC no deterg)
Cc1ccc(N2CC(C(=O)NCCC(C)C)CC2=O)cc1 (configuration not stated)	none
CNC(=O)/C(C#N)=c1\s/c(=C/C(=O)OC)c(=O)n1-c1ccccc1	AmpC detergent inconclusive
CCCCC1=CC2=C(c3ccco3)C(=O)C(C)(OC(=O)c3ccc(OC)cc3)C(=O)C2=CN1Cc1ccc(OC)cc1 (configuration not stated)	none
Cc1nc(-c2ccc(Cl)cc2)sc1CCNC(=O)C(=O)Nc1ccc2c(c1)OCO2	none (no result: AmpC no deterg)
CCOC(=O)CSc1cc(C)c(C#N)c2nc3ccccc3n12	Sm TGR block 2.5µM
O=C1NC(=Nc2ccccc2)/C(=C/c2ccco2)S1	AmpC detergent inconclusive, Sm TGR block 50µM
Cc1ccn2c(Nc3ccc(F)cc3)c(-c3ccc(C)o3)nc2c1	none (no result: AmpC no deterg)
Cc1nn(CC(=O)Nc2ccc3c(c2)OCO3)c(C)c1Cl	none
CCOc1ccc(C2C(C(=O)c3ccco3)=C(O)C(=O)N2CCN2CCOCC2)cc1OCC (configuration not stated)	Sm TGR block inconclusive
COc1cccc2cc(-c3nc(Nc4cccc(C)c4C)sc3C)c(=O)oc12	none (no result: AmpC no deterg)
Cc1ccc(C2C=C(c3ccc(F)cc3)Nc3nc(CCCO)nn32)cc1 (configuration not stated)	Sm TGR block inconclusive (no result: AmpC no deterg)
S=C(Nc1cccc(Cl)c1)Nc1cccc2cnccc12	Sm TGR block 25µM
Nc1ccccc1Nc1ccccc1	none
Cc1ccc(CNCC2CCCO2)s1 (configuration not stated)	AmpC detergent inconclusive
O=C(NC(=S)Nc1ccc(S(=O)(=O)NC2CCCCC2)cc1)c1cccs1	Sm TGR block 50µM
O=C(Nc1ccc(F)cc1)c1ccc(C(=O)N2CCCC(O)C2)cc1 (configuration not stated)	Sm TGR block 4µM
CCCCOc1ccc(C2=NC(c3ccccc3)=Nc3ccc(OC)cc3N2)cc1	none (no result: AmpC no deterg)
Cc1nc(SCC(=O)Nc2c(C)n(C)n(-c3ccccc3)c2=O)c(C#N)c(C)c1C	AmpC detergent inconclusive
Cc1ccc(C(=O)N/C(=C\c2ccc(-c3ccccc3[N+](=O)[O-])o2)C(=O)NCCCN2CCOCC2)cc1	Sm TGR block 35µM
O=C(CCl)N(c1ccc(Cl)cc1)c1c[nH]c2ccccc12	Sm TGR block 0.71µM
Cc1ccc2cc(CN(CC3CCCO3)S(=O)(=O)c3ccccc3)c3nnnn3c2c1 (configuration not stated)	AmpC detergent inconclusive
CCN(CC)CCNc1nc(-c2ccco2)c2c(c1C#N)CC(C)(C)OC2	none
N#C/C(=C/c1ccc(O)c(O)c1)C(=O)NCc1ccc(Cl)cc1	none
Cc1cccc(N=C2NC(=O)/C(=C/c3cccn3C)S2)c1C	Sm TGR block inconclusive
CCOCCSc1nc2c(c(-c3cccs3)c1C#N)CC/C2=C/c1cccs1	AmpC no deterg inconclusive, Sm TGR block 45µM
COc1ccc(NC(=O)c2cn3c4c(ccc(Cl)c4c2=O)OC(C)C3)cc1OC (configuration not stated)	none (no result: AmpC no deterg)
COc1cc(/C=C2/CC/C(=C/c3ccc(O)c(OC)c3)C2=O)ccc1O	Sm TGR block 45µM
Cc1ccc2nc(SCc3nc(-c4ccc(Cl)cc4)no3)[nH]c2c1	none (no result: AmpC no deterg)
CC(Sc1nc(-c2ccco2)nc2c1c(=O)n(C)c(=O)n2C)C(=O)O (configuration not stated)	Sm TGR block 40µM
O=C(NCCc1ccccc1)C1COc2ccccc2O1 (configuration not stated)	none
O=S(=O)(c1ccc(Br)s1)N1CCN(c2ccccc2)CC1	none
COc1ccc(C2=CC(=O)OC3(CCCCC3)O2)cc1	none
CCOC(=O)c1c(C)[nH]c(C)c1S(=O)(=O)N(C)CC(=O)N1CCN(c2cccc(Cl)c2)CC1	none (no result: AmpC no deterg)
O=C(NCc1ccco1)c1ccc2nccnc2c1	none

Source: PubChem (National Center for Advancing Translational Sciences (NCATS))
